PubChem BioAssay (EPA / NIEHS)
Several values for one entry are separate records, joined by “and”; a condition that tells them apart may be missing. Equal entries are not always repeated. Inconclusive results are not listed. Activity calls are given as the source filed them. How the source made its calls, unless noted: active means hit-call score of the fitted dose curve at least 0.9, where 1 is the maximum; inactive means score below 0.9.

Experiments:
[1] = CCTE_Shafer_MEA_acute_cross_correlation_area: CCTE's Neural Acute Assay for Area of Cross Correlation, Shafer Lab (AID 2284024);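 further: area under pooled inter-electrode spike cross-correlation near zero lag as percent change from own baseline; curves fitted for loss of cross-correlation area so actives lower synchrony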
In short: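 Plates equilibrated 20 min at 37 C, then 40 min baseline was recorded, compound was added (0.03-40 uM), and a further 40 min was recorded. Wells needed ≥10 active electrodes (≥5 spikes/min) on exposure day.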

[2] = CCTE_Shafer_MEA_acute_cross_correlation_HWHM: CCTE's Neural Acute Assay for Cross Correlation at Half Width at Half Maximum, Shafer Lab (AID 2284026);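 further: percent change per well from pre-dose baseline in spike cross-correlogram half width; hits are a decrease in cross-correlogram half width relative to DMSO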
In short: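 Rat cortical neuron cultures on microelectrode arrays were equilibrated 20 min at 37 C, recorded 40 min at baseline, then 40 min after compound addition (0.03-40 uM, ≥3 wells). Spikes were detected at 8x rms noise after 300-5000 Hz band-pass filtering.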

[3] = CCTE_Shafer_MEA_acute_synchrony_index: CCTE's Neural Acute Assay for Synchrony, Shafer Lab (AID 2284027);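 further: network synchrony index of spontaneous spiking in primary rat cortical neurons on MEAs; fitted for loss of signal so actives lower synchrony relative to DMSO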
In short: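 Rat cortical cultures, DIV 13/15; spikes detected at 8x rms noise, 300-5000 Hz band-pass. Compound 0.03-40 uM, ≥3 wells; 40-min pre- and post-exposure recordings, 37 C. Readout: % change in synchrony index; loss-of-signal fit vs DMSO.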

[4] = CCTE_Shafer_MEA_dev_firing_rate_mean: CCTE's Neural Network Formation Assay for Mean Firing Rate, Shafer Lab (AID 2284031);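 on AC50: curve fitted for loss of firing so AC50 reflects decreased mean firing rate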
In short: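 Read-out: spike count/recording length, averaged over active electrodes, then AUC across days 5, 7, 9, 12. Rat cortical cultures on MEA; continuous 12-day exposure, media and treatment renewed DIV 5, 9; DMSO baseline.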

[5] = CCTE_Shafer_MEA_dev_per_burst_spike_percent: CCTE's Neural Network Formation Assay for Percent of Spikes in a Burst, Shafer Lab (AID 2284032);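 on AC50: fitted as a decrease in burst spike percentage below DMSO baseline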
In short: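 Value is trapezoidal AUC over recordings on days 5, 7, 9 and 12 of the well-mean fraction of spikes falling in single-electrode bursts; rat cortical cultures exposed continuously from plating, treatment renewed DIV 5 and 9, fitted downward against DMSO.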

[6] = molecular target: Estrogen receptor (Homo sapiens) (UniProt P03372); experiment: CCTE_Deisenroth_AIME_96WELL_LUC_Inactive: CCTE's 96-well Estrogen Receptor Transactivation Assay without AIME metabolic competence (ERTA luciferase; metabolism negative), Deisenroth Lab (AID 2284025; active means hit-call score of the fitted dose curve at least 0.9, where 1 is the maximum)
In short: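 Metabolism-negative arm: chemicals (0.002–200 uM, 10 points) incubated 2 h with alginate-water microspheres, then medium moved onto VM7Luc4E2 cells for 24 h luciferase read-out. Positive direction vs 17beta-estradiol; n≥4 experiments.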

[7] = molecular target: Estrogen receptor (Homo sapiens) (UniProt P03372); experiment: CCTE_Deisenroth_AIME_384WELL_LUC_Active: CCTE's 384-well Estrogen Receptor Transactivation Assay with AIME metabolic competence (ERTA luciferase; metabolism positive), Deisenroth Lab (AID 2284030; active means hit-call score of the fitted dose curve at least 0.9, where 1 is the maximum)
In short: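 AIME metabolism-positive mode: chemicals 0.002 - 200 uM, 2 h with alginate-bound PB/BNF-induced rat S9 → medium to VM7Luc4E2 ERTA, 24 h → luciferase. Positive fit vs 17beta-estradiol; n=4 typical.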

[8] = CCTE_Deisenroth_AIME_384WELL_CTox_Active: Cytotoxicity Assessment (CTOX) in CCTE's 384-well Estrogen Receptor Transactivation Assay with AIME metabolic competence (metabolism positive), Deisenroth Lab (AID 2284037; active means hit-call score of the fitted dose curve at least 0.9, where 1 is the maximum;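 further: chemicals first conditioned 2 h by alginate-bound induced rat liver S9 before cells; activity means signal loss indicating cell death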)
In short: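 Chemicals pre-incubated 2 hours with alginate-immobilised phenobarbital/beta-naphthoflavone-induced male Sprague Dawley rat liver S9, then conditioned medium applied 24 hour to VM7Luc4E2 cells. Viability by fluorogenic protease substrate; 10-point series 0.002 - 200 uM.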

Measured: AC50

Sequence of Estrogen receptor (Homo sapiens) (P03372 whole entry, looked up): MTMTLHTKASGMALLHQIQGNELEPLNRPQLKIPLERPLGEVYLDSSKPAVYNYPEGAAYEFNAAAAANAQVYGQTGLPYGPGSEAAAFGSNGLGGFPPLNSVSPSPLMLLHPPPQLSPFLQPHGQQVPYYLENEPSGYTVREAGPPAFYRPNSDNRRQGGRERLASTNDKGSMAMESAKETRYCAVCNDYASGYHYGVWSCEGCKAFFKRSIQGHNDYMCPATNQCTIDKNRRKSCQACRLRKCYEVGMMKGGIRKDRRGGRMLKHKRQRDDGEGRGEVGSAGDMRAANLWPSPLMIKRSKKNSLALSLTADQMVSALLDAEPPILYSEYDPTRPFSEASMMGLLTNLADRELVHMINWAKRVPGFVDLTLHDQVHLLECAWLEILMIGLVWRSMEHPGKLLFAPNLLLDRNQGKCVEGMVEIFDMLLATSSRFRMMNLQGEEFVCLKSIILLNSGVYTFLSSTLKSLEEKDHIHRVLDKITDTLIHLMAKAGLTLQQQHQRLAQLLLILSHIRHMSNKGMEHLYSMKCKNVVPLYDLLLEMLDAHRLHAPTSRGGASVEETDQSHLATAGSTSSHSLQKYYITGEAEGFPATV

ClC1=C(Cl)[C@]2(Cl)[C@@H]3[C@@H](Cl)[C@H]4O[C@H]4[C@@H]3C1(Cl)C2(Cl)Cl
active: [1] 0.118 µM | [2] 0.458 µM | [3] 0.0952 µM | [5] 25.3 µM
inactive: [4]

CCC(C)c1cc([N+](=O)[O-])cc([N+](=O)[O-])c1O (centres undefined)
inactive: [1] | [2] | [3]

c1ccc(-c2ccccc2)cc1
active: [7] 88 µM
not listed: [4] | [5]
inactive: all other assays above

O=C(N[C@H]1CN2CCC1CC2)c1cc2ccoc2cn1
inactive: [1] | [2] | [3] | [7] | [8]

O=C(O)C(F)(F)C(F)(F)C(F)(F)C(F)(F)C(F)(F)F
inactive: [1] | [2] | [3] | [4] | [5]

CO/C=C(/C(=O)OC)c1ccccc1COc1cccc(C(F)(F)F)n1
active: [1] 0.313 µM | [2] 5.05 µM | [3] 5.76 µM | [4] 272 nM and 453 nM | [5] 822 nM and 381 nM

Clc1ccc(C(Cl)(Cl)Cl)cc1
inactive: [1] | [2] | [3] | [7] | [8]

CCC(C)(CC)c1cc(NC(=O)c2c(OC)cccc2OC)on1
inactive: [1] | [3]
active: [2] 11.4 µM

C=CC(N)=O
inactive: [1] | [2] | [3] | [4] | [5]

CCC(C)(c1ccc(O)cc1)c1ccc(O)cc1
active: [7] 0.927 µM | [8] 164 µM
not listed: [6]
inactive: all other assays above

CCCCCCCCCc1ccc(O)cc1
inactive: [1]
active: [2] 20 µM | [3] 20.9 µM | [7] 26.3 µM | [8] 150 µM

CCCN(CCC)N=O
inactive: [1] | [2] | [3] | [7] | [8]

CC(C)C(=O)OCC(C)(C)C(OC(=O)C(C)C)C(C)C (centres undefined)
inactive: [1] | [2] | [3]

CCCCCCCCCC[N+](C)(C)CCCCCCCCCC
active: [2] 1.63 µM | [3] 14.4 µM
inactive: [1]

O=C(NC(=O)c1c(F)cccc1F)Nc1cc(Cl)c(OC(F)(F)C(F)F)c(Cl)c1
inactive: [1] | [2] | [3]

CC#Cc1cc(C)nc(Nc2ccccc2)n1
inactive: [1]
active: [2] 5.98 µM | [3] 6.46 µM

CCSC(=O)N(CC)C1CCCCC1
inactive: [1]
active: [2] 8.09 µM | [3] 3.61 µM

ClC1=C(Cl)[C@]2(Cl)[C@@H]3[C@@H]4C[C@@H]([C@H]5O[C@@H]45)[C@@H]3[C@@]1(Cl)C2(Cl)Cl
active: [1] 0.318 µM | [2] 0.323 µM | [3] 0.117 µM | [4] 8.23 µM | [5] 24.2 µM

Nc1ccc(-c2ccc(N)cc2)cc1
inactive: [1] | [2] | [3] | [7] | [8]
